{"source": "PubChem BioAssay (NCI)", "note": "The panel holds about 83,000 compounds, 20% with a hit somewhere; the sample as a whole holds those more often.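 Testing used 96-well plates and a 48-hour single-concentration exposure. Example: -40 means 40% of the starting cells died.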 Calls of active or inactive are those of the source. The calls were made as follows: active = growth percent below 10; inactive = the rest.", "data": [{"test_system": "SR leukemia", "assay": "NCI-60 one-dose screen, 48 h (100 = growth as untreated, 0 = no growth, -100 = all killed)", "details": "10 µM unless noted", "values": [{"smiles": "CCN(CC)CCn1nc2c3c(cccc3c1=O)-c1ccccc1-2", "growth": "4.64% (active)"}, {"smiles": "Cc1cc(Cl)nc(NCc2cc(Nc3ccnc4cc(Cl)ccc34)ccc2F)n1", "growth": "-7.84% (active)"}, {"smiles": "O=C(NCCCNc1cc(-c2cn(-c3ccccc3)nc2-c2cccc(O)c2)ccn1)c1ccccc1", "growth": "-25.8% (active)"}, {"smiles": "COc1ccc(-c2cc(-c3cc(OC)ccc3OC)nc(SCC(=O)c3ccccc3)c2C#N)cc1", "growth": "83.3% (inactive)"}, {"smiles": "Nc1cc2c3c(cccc3c1)C(=O)N(CCN1CCCC1)C2=O", "growth": "-6.11% (active)"}, {"smiles": "COc1ccc(-c2csc(C3=C(O)CN(CCCN4CCCC4=O)C3=N)n2)cc1OC", "growth": "77.1% (inactive)"}, {"smiles": "CCCCn1c(=O)c2c(nc(NCCc3ccc(O)c(O)c3)n2CCC)n(CCCC)c1=O", "growth": "35.9% (inactive)"}, {"smiles": "N#C/C(=C/C=C/c1cccc(Cl)c1)S(=O)c1ccccc1", "note": "(stereo not given)", "growth": "1.43% (active)"}, {"smiles": "O=C1OC(c2nc3ccccc3s2)=C/C1=C\\c1ccc(O)cc1", "growth": "100% (inactive)"}, {"smiles": "CC/C=C\\CCC/C=C1/C(=O)C=C[C@@H]1C/C=C\\CCCC(=O)O", "growth": "8.78% (active)"}, {"smiles": "CC(=O)C(C)Cc1cc2c(cc1C)C(C)(C)CCC2(C)C", "note": "(stereo not given)", "growth": "131% (inactive)"}, {"smiles": "O=[N+]([O-])c1ccc(C2CC(c3ccccc3)=Nc3ccccc3S2)cc1", "note": "(stereo not given)", "growth": "30.9% (inactive)"}, {"smiles": "COc1ccc(-c2nc3c(c(=O)n2C(C)=O)C(c2ccc(Cl)cc2)c2sc4c(Cl)cccc4c2O3)cc1", "note": "(stereo not given)", "growth": "-11.7% (active)"}, {"smiles": "FC(F)(F)c1cc(Nc2ccc3cc(OCCCN4CCOCC4)ccc3n2)ccc1Cl", "growth": "-12.3% (active)"}, {"smiles": "CC(C)CCC[C@@H](C)[C@H]1CC[C@H]2[C@@H](Nc3ccc(O)cc3)CCC[C@]12C", "growth": "71.8% (inactive)"}]}]}
